Test results as given in PubChem BioAssay (NCI).
Compounds without any hit were thinned out: in the full panel of roughly 83,000, 20% have a hit.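 Note: values are percent growth. 100 is the growth of untreated cells, values between 100 and 0 indicate rising inhibition; between -100 and 0 indicates cell death.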 A number with no mark means an inactive call. Calls of active or inactive are those of the source. How the source made its calls: active means growth percent below 10; inactive means the rest.

Legend:
Experiment in all cases: NCI-60 one-dose screen, 48 h (100 = growth as untreated, 0 = no growth, -100 = all killed)
Details in all cases: 10 µM unless noted
[1] = test system: T-47D breast
[2] = test system: BT-549 breast
[3] = test system: MDA-MB-435 melanoma
[4] = test system: SW-620 colon
[5] = test system: MCF7 breast
[6] = test system: HCT-116 colon
[7] = test system: HCC-2998 colon
[8] = test system: KM12 colon

Compound | growth [1] | growth [2] | growth [3] | growth [4] | growth [5] | growth [6] | growth [7] | growth [8]
COc1ccc2c(c1)[n+](=O)c(/C=C/C(=O)c1cc(OC)c(OC)c(OC)c1)c(C)n2[O-] | 28.3% | 73.3% | 34.6% | 21.7% | 18.1% | 17.9% | 112% | 80.9%
O=c1oc2c(cc1-c1ccc([N+](=O)[O-])cc1)C(O)Oc1ccccc1-2 (stereo not given) | 75.3% | 97.1% | 89.3% | 91.9% | 90.8% | 94.8% | 94.3% | 95.4%
O=C1NC(=O)/C(=C/c2ccc(Cl)cc2Cl)N1 | 90.9% | 104% | 116% | 102% | 95.3% | 114% | 102% | 103%
C[C@H]1O[C@@H](O[C@H]2[C@@H](O)C[C@H](O[C@H]3[C@@H](O)C[C@H](O[C@H]4CC[C@]5(C)C6CC[C@]7(C)[C@@H](C8=CC(=O)OC8)CC[C@]7(O)C6CC[C@@H]5C4)O[C@@H]3C)O[C@@H]2C)C[C@H](O)[C@@H]1O (stereo not given in full) | -44.5% (active) | -92.5% (active) | -100% (active) | -100% (active) | -41.2% (active) | -96.7% (active) | -90.8% (active) | -100% (active)
O=C(Nc1ccccc1)P(=O)(O)c1ccccc1 | 113% | 110% | 111% | 101% | 96.8% | 98.1% | 97.3% | 99.8%
O=C(N/N=C/c1ccc(Cl)cc1Cl)c1ccccc1Nc1cccc(C(F)(F)F)c1 | 83.4% | -57.4% (active) | 70.7% | 84.4% | 280% | 60.7% | 88.2% | 79%
CCSc1nc(-c2ccc(F)cc2)c(C#N)c(=O)[nH]1 | 120% | 105% | 101% | 107% | 102% | 109% | 99.8% | 100%
CCOC(=O)Nc1ccc2c3c(cccc13)-c1ccccc1-2 | 58.7% | 26.1% | -9.66% (active) | 14.9% | 15.8% | 16.6% | 41.2% | 18.3%
CCOC(=O)C(C(=O)OCC)C1CCCCC1 | 100% | 104% | 101% | 104% | 98.6% | 104% | 111% | 105%
Nc1ccc(N=Nc2ccccc2)cc1[N+](=O)[O-] | 59.8% | 85.4% | 101% | 93.1% | 24.1% | 91.4% | 103% | 53.2%
CCOC(=O)C1=CCC(n2cc(C)c(=O)[nH]c2=O)O1 (stereo not given) | 99.1% | 120% | 113% | 105% | 119% | 102% | 110% | 96%
C=C1CCC2C(C)(COC(=O)CC)C(OC(=O)CC)CCC2(C)C1C/C=C1/C(=O)OCC1OC(=O)CC (stereo not given) | -51.9% (active) | 83.6% | 2.16% (active) | -62.2% (active) | -35.1% (active) | -100% (active) | -65.8% (active) | 3.97% (active)
C[C@H]1c2cccc(O)c2C(O)=C2C(=O)[C@]3(O)C(O)=C(C(N)=O)C(=O)[C@@H](N(C)C)[C@@H]3[C@@H](O)[C@@H]21 | 53.1% | 33.8% | 50.7% | 65.9% | 58.9% | 18.6% | 27.1% | 54.1%
O=c1ncc(-c2ccc(C(F)(F)F)cc2)c(NC2CCCCCC2)[nH]1 | 32.5% | 72.7% | 45.3% | 46.5% | 40.4% | 39.1% | 98.1% | 33.4%
O=C1NCCc2c1noc2-c1ccccc1 | 89.3% | 97% | 106% | 109% | 92.9% | 88.3% | 99.9% | 103%
COc1cc(/C=C/C(=O)CC(=O)/C=C/c2ccc(OC(=O)CCNC34CC5CC(CC(C5)C3)C4)c(OC)c2)ccc1OC(=O)CCNC12CC3CC(CC(C3)C1)C2 | 50.8% | -10.7% (active) | -31.2% (active) | 8.69% (active) | 17.8% | -0.854% (active) | 34.1% | 5.79% (active)
CCOc1cc(/C=C/C(=O)C(C(=O)/C=C/c2ccc(OC(=O)CNc3nnc(C)s3)c(OCC)c2)C(=O)CNc2nnc(C)s2)ccc1OC(=O)CNc1nnc(C)s1 | 68.2% | -56.2% (active) | -8.14% (active) | -64.8% (active) | -6.02% (active) | -77.7% (active) | -64.8% (active) | -64.4% (active)
O=c1c2c(=NCCCN3CCCC3)cc3c(=O)n(CCCN4CCCC4)c(=O)c4c(NCCCN5CCCC5)cc(c(O)n1CCCN1CCCC1)c2c4-3 | -6.25% (active) | -29.9% (active) | -62.4% (active) | -3.24% (active) | 0.241% (active) | 2.72% (active) | -43.1% (active) | 0.818% (active)
NC(=O)NS(=O)(=O)c1ccc(N2N=C(C(F)(F)F)CC2c2cc(C(F)(F)F)cc(C(F)(F)F)c2)cc1 (stereo not given) | 72.4% | 98% | 40% | 82.6% | 49.7% | 55.9% | 88.2% | 71%
CC(=O)N1N=C(c2ccc3c(c2)OCO3)CC1c1c(C)nn(-c2ccccc2)c1N(C)Cc1ccccc1 (stereo not given) | 58.6% | 85.2% | 90.7% | 85.9% | 66.1% | 57.3% | 97.2% | 83.6%
COc1ccc(C2CC(c3ccc(Nc4ccnc5cc(Cl)ccc45)cc3)=NN2C(C)=O)cc1 (stereo not given) | 40% | 68.5% | 23% | 87.2% | 55.7% | 61.3% | 70% | 59.3%
COc1ccc2c(c1)C(=Nc1cc(OC)c(OC)c(OC)c1)C(=O)N2 | 98.7% | 99% | 118% | 102% | 105% | 51% | 125% | 105%
CCCCCCCCCCOC(C)=O | 100% | 118% | 106% | 106% | 93.6% | 112% | 109% | 113%
Cc1c2oc3c(C)ccc(C(=O)OC(C)C4NC(=O)C(C(C)C)N(C)C(=O)CN(C)C(=O)C5CCCN5C(=O)C(C(C)C)NC4=O)c3nc-2c(C(=O)OC(C)C2NC(=O)C(C(C)C)N(C)C(=O)CN(C)C(=O)C3CCCN3C(=O)C(C(C)C)NC2=O)c(N)c1=O (stereo not given) | 5.74% (active) | -38.1% (active) | -71.1% (active) | 3.76% (active) | 5.55% (active) | 7.39% (active) | -34.4% (active) | 0.674% (active)
CC(=O)Nc1cc2c3c(cccc3c1)-c1ccccc1-2 | 75.4% | 64.7% | 68.4% | 99.7% | 96.9% | 95.9% | 87.8% | 51.1%
O=C(COc1cccc(/C=C2\Oc3ccc4ccccc4c3C2=O)c1)c1ccc([N+](=O)[O-])cc1 | 64% | -81.9% (active) | 90.8% | 80% | 49.3% | 58.5% | 108% | 88.3%
CCOC(=O)c1cnc2c(C)cc(C)cc2c1NCCCN(C)C | 54.5% | 61.3% | 32.3% | 30.3% | 15.1% | 15.4% | 29% | 31.6%
CC(=O)N1N=C(c2ccc(Cl)cc2)CC1c1c(C)nn(-c2ccccc2)c1N(C)Cc1ccccc1 (stereo not given) | 59.6% | 88.5% | 87% | 80.6% | 72.2% | 53.1% | 88.2% | 74.8%
[N-]=[N+]=NCc1ncc(-c2ccc(C(F)(F)F)cc2)c(NC2CCCCCC2)n1 | 63.1% [50 µM] | 81.9% [50 µM] | 61.6% [50 µM] | 75.4% [50 µM] | 66.2% [50 µM] | 40.5% [50 µM] | 85.8% [50 µM] | 46.8% [50 µM]
O=C(C(=O)N1CCOCC1)c1cn(CCCn2cc(C(=O)C(=O)N3CCOCC3)c3ccccc32)c2ccccc12 | 94.7% | 104% | 111% | 115% | 95.4% | 98.4% | 108% | 110%
